From PubChem BioAssay (Tox21)
Inconclusive results are not listed. Where a call stands in place of a potency, no number is given. Activity calls are given as the source filed them. The call rests on the fitted dose curve; in most records, active means well fitted cell-killing curve with a large enough effect in the repeat runs; inconclusive means weak or mixed curves, or effect the other way; inactive means flat fitted curve, though single readings scatter.

Experiment: cAMP Responsive Elements (CRE) small molecule antagonists, cell-based qHTS assay: qHTS cell viability counter screen (AID 2060913); further: nearly all actives have a fitted effect of over 40% in size
Conditions: CRE-bla HEK293T viability, CellTiter-Glo luminescence, 5 h; series mostly up to 92.4 µM
Method in brief: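 Steps: cells plated and held 18 hrs at 37 C/5% CO2; compounds and NKH477 (0.25 uM final) added; 3 hrs incubation; reporter substrate read; CellTiter-Glo added to measure cytotoxicity by luminescence.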

| SMILES | Potency |
| --- | --- |
| NNC(=O)c1ccccc1 | inactive |
| CCC(C)(C)c1cc(-n2nc3ccccc3n2)c(O)c(C(C)(C)CC)c1 | inactive |
| SCc1ccccc1 | inactive |
| ClCCCCBr | inactive |
| CCCN1CCC[C@@H]2Cc3[nH]ncc3C[C@H]21 | inactive |
| CCN1CCCC1CNC(=O)C(O)(c1ccccc1)c1ccccc1 (centres undefined) | inactive |
| C=C1CC[C@@]2(O)[C@H]3Cc4ccc(O)c5c4[C@@]2(CCN3CC2CC2)[C@H]1O5 | inactive |
| C[N+](C)(C)CCOC(=O)C(O)(c1ccccc1)c1ccccc1 | inactive |
| ClCCCCCCCl | inactive |
| CCC1(c2ccc(N)cc2)CCC(=O)NC1=O (centres undefined) | inactive |
| CC(C)NCC(O)c1ccc([N+](=O)[O-])cc1 (centres undefined) | inactive |
| CN(C)C(=O)Nc1ccc(Cl)cc1 | inactive |
| O=C(CBr)Nc1ccc(Cl)cc1C(=O)c1ccccc1F | inactive |
| CCOC(=O)N(C)N=O | inactive |

Experiment: cAMP Responsive Elements (CRE) small molecule agonists, cell-based qHTS assay: qHTS cell viability counter screen (AID 2060914); further: potency means the concentration at half of the fitted maximal effect;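 further: viability read after 3 h of compound exposure; nearly all actives have a fitted effect of over 50% in size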
Conditions: CRE-bla HEK293T viability, CellTiter-Glo luminescence, 5 h; series mostly up to 92.4 µM
Method in brief: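 CRE-bla HEK293T cells in 10% dialyzed FBS medium were exposed to compounds for 3 h at 37C after 18 h plating. CellTiter-Glo was then added in the same wells, and luminescence was read after 30 min at room temperature.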

| SMILES | Potency |
| --- | --- |
| CC(C)(C#N)C(C)(C)C#N | inactive |
| CCOC(=O)CP(=O)(OCC)OCC | inactive |
| O=S(=O)(O)C(F)(F)C(F)(F)C(F)(F)C(F)(F)C(F)(F)C(F)(F)F | inactive |
| CC#C[C@]1(O)CC[C@H]2[C@@H]3C[C@H](C)C4=CC(=O)CC[C@]4(C)[C@H]3CC[C@@]21C | inactive |
| CCN(CC)C(=O)Cl | inactive |
| CCOP(=S)(OCC)Oc1ncn(-c2ccccc2)n1 | inactive |
| CCCCOC(=O)c1ccccc1C(=O)O | inactive |
| NC(=O)CS(=O)C(c1ccccc1)c1ccccc1 (centres undefined) | inactive |
| O=C1C(Cl)=C(Cl)C(=O)C(Cl)=C1Cl | inactive |
| CN/C(=N\[N+](=O)[O-])NCc1cnc(Cl)s1 | inactive |
| O=C(NC(=O)c1c(F)cccc1F)Nc1ccc(Cl)cc1 | inactive |
| CCC(C)n1c(=O)[nH]c(C)c(Br)c1=O (centres undefined) | inactive |
| CCCCC1C(=O)NC(=O)N(C2CCCCC2)C1=O (centres undefined) | inactive |
| CN(C)P(=O)(N(C)C)N(C)C | inactive |
| c1ccc(N=NNc2ccccc2)cc1 | inactive |
| CC1CCC(C(C)C)C(OC(=O)c2ccccc2N)C1 (centres undefined) | 53.7 µM (active) |
| CCn1cc[n+](C)c1C | inactive |
| CC(C)(C#N)N=NC(C)(C)C#N | inactive |
| CCCCNC(=O)n1c(NC(=O)OC)nc2ccccc21 | inactive |
| CSSC | inactive |

| SMILES | Potency |
| --- | --- |
| COP(=S)(OC)Oc1ccc(SC)c(C)c1 | inactive |
| CCCCCON=O | inactive |
| O=P(O)(O)CCCl | inactive |
| Nc1ccc(-c2ccc(N)c(N)c2)cc1N | inactive |
| CCSCc1ccccc1OC(=O)NC | inactive |
| CNC(=O)O/N=C(\C)SC | inactive |
| NNC(=O)c1ccccc1 | inactive |
| CCC(C)(C)c1cc(-n2nc3ccccc3n2)c(O)c(C(C)(C)CC)c1 | inactive |
| SCc1ccccc1 | inactive |
| ClCCCCBr | inactive |
| CCCN1CCC[C@@H]2Cc3[nH]ncc3C[C@H]21 | inactive |
| CCN1CCCC1CNC(=O)C(O)(c1ccccc1)c1ccccc1 (centres undefined) | inactive |
| C=C1CC[C@@]2(O)[C@H]3Cc4ccc(O)c5c4[C@@]2(CCN3CC2CC2)[C@H]1O5 | inactive |
| C[N+](C)(C)CCOC(=O)C(O)(c1ccccc1)c1ccccc1 | inactive |
| ClCCCCCCCl | inactive |
| CCC1(c2ccc(N)cc2)CCC(=O)NC1=O (centres undefined) | inactive |
| CC(C)NCC(O)c1ccc([N+](=O)[O-])cc1 (centres undefined) | inactive |
| CN(C)C(=O)Nc1ccc(Cl)cc1 | inactive |
| O=C(CBr)Nc1ccc(Cl)cc1C(=O)c1ccccc1F | inactive |
| CCOC(=O)N(C)N=O | inactive |
